Laboratory results published in PubChem BioAssay (EPA / NIEHS).
Inconclusive results are not listed. Calls of active or inactive are those of the source. How the source made its calls, unless noted: active means hit-call score of the fitted dose curve at least 0.9, where 1 is the maximum; inactive means score below 0.9.

Tests used:
[1] = ACEA_ER_80hr: ACEA Biosciences xCELLigence Real-Time Cell Analysis on Estrogen Receptor Agonism for Proliferation (AID 2282667; active means hit-call score of the fitted dose curve at least 0.9, where 1 is the maximum); conditions: T47D proliferation, impedance (xCELLigence), 80 h
In short: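 Real-time electrical impedance tracked growth of the human breast line T47D, with the 80 h post-dosing value used. Dosing spanned eight 1:4 steps down from a 100 uM final top concentration, run in duplicate.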

[2] = ATG_CRE_CIS: Attagene CIS-FACTORIAL HepG2 Assay for human cAMP Responsive Element (CRE) binding protein 3 (AID 2282926); conditions: HepG2 CRE cis-reporter, Attagene multiplexed mRNA; actives raise or lower the signal
In short: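 Assay format: transient reporter transfection of HepG2, 24 h treatment, total RNA isolation with DNase I step. Reporter abundance read by fluorescence after PCR and capillary separation; DMSO-normalised gain or loss fitting.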

[3] = target: CCAAT/enhancer-binding protein beta (Homo sapiens) (UniProt P17676); assay: ATG_C_EBP_CIS: Attagene CIS-FACTORIAL HepG2 Assay for human CCAAT/Enhancer Binding Protein (C/EBP) beta (AID 2282927); conditions: HepG2 Attagene cis-factorial transcription factor reporter; actives raise or lower the signal
Sequence of CCAAT/enhancer-binding protein beta (Homo sapiens) (P17676 whole entry, looked up): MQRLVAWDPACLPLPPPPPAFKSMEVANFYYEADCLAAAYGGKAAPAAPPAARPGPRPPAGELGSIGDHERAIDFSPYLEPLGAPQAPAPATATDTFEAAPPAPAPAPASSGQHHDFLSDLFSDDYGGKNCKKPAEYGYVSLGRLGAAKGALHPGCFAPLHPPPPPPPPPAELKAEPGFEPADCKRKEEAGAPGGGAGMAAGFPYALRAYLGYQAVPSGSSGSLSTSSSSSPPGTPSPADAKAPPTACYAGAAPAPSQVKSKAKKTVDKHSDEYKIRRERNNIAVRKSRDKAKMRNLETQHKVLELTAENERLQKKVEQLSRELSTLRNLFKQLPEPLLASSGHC
In short: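 Changes in reporter mRNA, rather than exogenous chimeric receptor activity, reflect native C/EBP signalling in transfected HepG2 cells dosed for 24 h; transcripts are detected by RT-PCR and capillary electrophoresis.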

[4] = ATG_CMV_CIS: Attagene CIS-FACTORIAL HepG2 Assay for human CMV (Internal Marker) (AID 2282928); conditions: HepG2 CMV promoter reporter, transcription factor profiling; actives raise or lower the signal;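 further: endpoint acts as a background internal control marker rather than a target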
In short: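 Reporter transcripts from transfected HepG2 cells are isolated after 24 h of chemical dosing, reverse-transcribed and amplified. Fragments labeled with 6-FAM are cut with HpaI and quantified by capillary electrophoresis; DMSO defines baseline.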

[5] = target: Aryl hydrocarbon receptor (Homo sapiens) (UniProt P35869); assay: ATG_Ahr_CIS: Attagene CIS-FACTORIAL HepG2 Assay for human Aryl Hydrocarbon Receptor (Ahr) (AID 2282930); conditions: HepG2 AhR cis-factorial reporter transcription; actives raise or lower the signal
Sequence of Aryl hydrocarbon receptor (Homo sapiens) (P35869 whole entry, looked up): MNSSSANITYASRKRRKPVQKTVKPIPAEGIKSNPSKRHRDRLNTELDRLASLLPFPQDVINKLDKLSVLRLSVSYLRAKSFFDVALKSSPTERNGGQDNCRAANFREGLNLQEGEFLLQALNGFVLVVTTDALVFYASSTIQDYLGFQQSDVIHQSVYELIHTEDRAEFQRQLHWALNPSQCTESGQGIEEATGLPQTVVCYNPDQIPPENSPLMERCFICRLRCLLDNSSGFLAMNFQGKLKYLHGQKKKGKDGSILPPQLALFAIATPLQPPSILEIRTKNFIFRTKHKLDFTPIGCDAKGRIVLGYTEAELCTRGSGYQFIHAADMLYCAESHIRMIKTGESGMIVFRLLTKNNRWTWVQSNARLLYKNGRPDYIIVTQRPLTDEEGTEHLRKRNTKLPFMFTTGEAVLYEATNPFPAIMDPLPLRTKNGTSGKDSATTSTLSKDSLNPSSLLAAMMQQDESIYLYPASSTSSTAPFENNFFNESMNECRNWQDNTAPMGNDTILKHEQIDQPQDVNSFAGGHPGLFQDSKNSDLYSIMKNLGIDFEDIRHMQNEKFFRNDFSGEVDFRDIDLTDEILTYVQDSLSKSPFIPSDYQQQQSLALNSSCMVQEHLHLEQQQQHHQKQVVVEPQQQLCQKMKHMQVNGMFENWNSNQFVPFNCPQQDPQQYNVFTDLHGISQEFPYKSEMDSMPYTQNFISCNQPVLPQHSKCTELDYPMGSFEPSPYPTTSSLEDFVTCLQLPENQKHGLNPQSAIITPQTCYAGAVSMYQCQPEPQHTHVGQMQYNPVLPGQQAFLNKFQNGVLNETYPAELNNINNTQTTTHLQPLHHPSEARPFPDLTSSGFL
In short: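 HepG2, transient MRTU (cis) transfection, 24 h exposure. RNA → cDNA → PCR → 6-FAM primer extension → HpaI 2 h 37 C → CE. Fit: bidirectional, DMSO baseline.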

[6] = ATG_AP_1_CIS: Attagene CIS-FACTORIAL HepG2 Assay for human Activator Protein 1 (AP-1) (AID 2282931); conditions: HepG2 Attagene cis-factorial AP-1 reporter mRNA; actives raise or lower the signal
In short: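 Bidirectional concentration-response fitting against DMSO controls. Underlying signal: reporter mRNA from cis-promoter constructs in transiently transfected HepG2, measured after 24 h by RT-PCR and capillary electrophoresis.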

[7] = ATG_AP_2_CIS: Attagene CIS-FACTORIAL HepG2 Assay for human Activator Protein 2 (AP-2) (AID 2282932); conditions: HepG2 AP-2 cis-reporter, Attagene transcription factor profiling; actives raise or lower the signal
In short: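 Transiently transfected HepG2 cells are exposed to chemical for 24 h. Reporter transcripts are then measured as fluorescence following RT-PCR and capillary separation, and gain- or loss-of-signal is fitted relative to DMSO.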

[8] = ATG_BRE_CIS: Attagene CIS-FACTORIAL HepG2 Assay for human Bone Morphogenetic Protein (BMP) Response Element (BRE) (AID 2282933); conditions: HepG2 BMP response element reporter, Attagene transcription factor profiling; actives raise or lower the signal
In short: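 HepG2 cells transiently transfected with multiplexed cis-element reporter units were dosed with chemical for 24 h. Reporter mRNA was measured by RT-PCR with fluorescent labelling, HpaI digestion and capillary electrophoresis; bidirectional fitting relative to DMSO.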

[9] = target: Retinoic acid receptor alpha (Homo sapiens) (UniProt P10276); assay: ATG_DR5_RAR_CIS: Attagene CIS-FACTORIAL HepG2 Assay for human Retinoic Acid Receptor Alpha (RARE), DR5 submotif (AID 2282934); conditions: HepG2 Attagene cis-factorial RARE DR5 reporter, mRNA; actives raise or lower the signal
Sequence of Retinoic acid receptor alpha (Homo sapiens) (P10276 whole entry, looked up): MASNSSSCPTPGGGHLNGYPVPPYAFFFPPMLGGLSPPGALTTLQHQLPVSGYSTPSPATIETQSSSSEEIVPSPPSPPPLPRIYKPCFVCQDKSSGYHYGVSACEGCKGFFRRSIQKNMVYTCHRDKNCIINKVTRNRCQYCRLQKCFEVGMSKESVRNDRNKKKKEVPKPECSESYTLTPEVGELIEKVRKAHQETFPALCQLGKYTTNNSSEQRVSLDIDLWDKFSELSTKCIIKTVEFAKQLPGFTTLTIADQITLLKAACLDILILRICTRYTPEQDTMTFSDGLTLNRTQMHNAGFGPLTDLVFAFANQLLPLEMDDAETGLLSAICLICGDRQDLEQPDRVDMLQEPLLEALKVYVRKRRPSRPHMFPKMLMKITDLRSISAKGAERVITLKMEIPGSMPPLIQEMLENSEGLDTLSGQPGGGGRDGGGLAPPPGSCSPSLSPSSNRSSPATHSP
In short: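 HepG2, transient cis-reporter transfection, 24 h exposure. mRNA readout: RT-PCR, FAM label, HpaI cut, capillary electrophoresis. DMSO baseline, gain/loss fitting.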

[10] = target: Transcription factor E2F1 (Homo sapiens) (UniProt Q01094); assay: ATG_E2F_CIS: Attagene CIS-FACTORIAL HepG2 Assay for human E2F Transcription Factor 1 (AID 2282935); conditions: HepG2 Attagene cis-reporter, E2F reporter RNA transcripts; actives raise or lower the signal
Sequence of Transcription factor E2F1 (Homo sapiens) (Q01094 whole entry, looked up): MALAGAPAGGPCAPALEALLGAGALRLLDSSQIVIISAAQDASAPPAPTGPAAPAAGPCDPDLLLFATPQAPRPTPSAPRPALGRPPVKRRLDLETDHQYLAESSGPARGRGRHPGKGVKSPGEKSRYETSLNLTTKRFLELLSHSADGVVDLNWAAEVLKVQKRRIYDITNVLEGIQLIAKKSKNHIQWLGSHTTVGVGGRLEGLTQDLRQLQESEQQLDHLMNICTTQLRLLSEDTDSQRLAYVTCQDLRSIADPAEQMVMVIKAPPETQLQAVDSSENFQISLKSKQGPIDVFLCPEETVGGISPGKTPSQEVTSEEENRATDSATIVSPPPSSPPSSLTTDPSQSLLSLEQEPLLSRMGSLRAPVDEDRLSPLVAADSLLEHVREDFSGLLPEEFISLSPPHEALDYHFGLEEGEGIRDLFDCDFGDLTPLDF
In short: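 Fluorescent RT-PCR products, digested with HpaI for 2 h at 37 C, are separated by capillary electrophoresis. Source RNA comes from transfected HepG2 cultures treated for 24 h.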

[11] = ATG_E_Box_CIS: Attagene CIS-FACTORIAL HepG2 Assay for human Enhancer Box (E-box) (AID 2282936); conditions: HepG2 E-box cis-reporter transcription, actives raise or lower the signal
In short: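 Fluorescent reporter fragments separated by capillary electrophoresis gave the signal; mRNA came from HepG2 cells transfected with cis-element reporters and treated 24 h. Curves fitted bidirectionally relative to DMSO controls.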

[12] = ATG_M_61_CIS: Attagene CIS-FACTORIAL HepG2 Assay for M61 Transcription Factor (Internal Marker) (AID 2282937); conditions: HepG2 Attagene CIS-FACTORIAL M61 internal marker reporter; actives raise or lower the signal
In short: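 Fluorescence from labelled cDNA fragments, separated by capillary electrophoresis, quantifies reporter induction. HepG2 cells bearing transiently transfected cis-promoter MRTUs were incubated with test chemical for 24 h; DMSO defined baseline for gain/loss fitting.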

[13] = ATG_M_19_CIS: Attagene CIS-FACTORIAL HepG2 Assay for M19 Transcription Factor (Internal Marker) (AID 2282939); conditions: HepG2 Attagene CIS-FACTORIAL M19 internal marker reporter; actives raise or lower the signal
In short: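 HepG2 cells transiently transfected with cis-regulated multiple reporter transcription units were dosed for 24 h; reporter mRNA was quantified by RT-PCR, 6-FAM primer-extension labelling, HpaI digestion and capillary electrophoresis, with bidirectional fitting against DMSO baseline.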

[14] = ATG_ERE_CIS: Attagene CIS-FACTORIAL HepG2 Assay for Estrogen Response Element (ERE) (AID 2282940); conditions: HepG2 ERE cis-reporter, Attagene RNA transcript; actives raise or lower the signal
In short: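 HepG2 cells transiently transfected with cis-promoter-driven multiplexed reporter transcription units report endogenous TF activity. After 24 h compound exposure, reporter mRNA is quantified by RT-PCR with capillary electrophoresis fluorescence; bidirectional fitting versus DMSO baseline.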

[15] = ATG_Ets_CIS: Attagene CIS-FACTORIAL HepG2 Assay for human Erythroblast Transformation Specific (ETS) (AID 2282941); conditions: HepG2 ETS cis-reporter transcription, actives raise or lower the signal
In short: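 Bidirectional fit versus DMSO of reporter mRNA signal, detected by RT-PCR and capillary electrophoresis in HepG2 cells transiently transfected with cis-element reporters and dosed 24 h.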

[16] = target: Hepatocyte nuclear factor 3-beta (Homo sapiens) (UniProt Q9Y261); assay: ATG_FoxA2_CIS: Attagene CIS-FACTORIAL HepG2 Assay for human Forkhead box A2 (FOXA2) (AID 2282942); conditions: HepG2 cis-reporter transcription factor activity, 24 h; actives raise or lower the signal
Sequence of Hepatocyte nuclear factor 3-beta (Homo sapiens) (Q9Y261 whole entry, looked up): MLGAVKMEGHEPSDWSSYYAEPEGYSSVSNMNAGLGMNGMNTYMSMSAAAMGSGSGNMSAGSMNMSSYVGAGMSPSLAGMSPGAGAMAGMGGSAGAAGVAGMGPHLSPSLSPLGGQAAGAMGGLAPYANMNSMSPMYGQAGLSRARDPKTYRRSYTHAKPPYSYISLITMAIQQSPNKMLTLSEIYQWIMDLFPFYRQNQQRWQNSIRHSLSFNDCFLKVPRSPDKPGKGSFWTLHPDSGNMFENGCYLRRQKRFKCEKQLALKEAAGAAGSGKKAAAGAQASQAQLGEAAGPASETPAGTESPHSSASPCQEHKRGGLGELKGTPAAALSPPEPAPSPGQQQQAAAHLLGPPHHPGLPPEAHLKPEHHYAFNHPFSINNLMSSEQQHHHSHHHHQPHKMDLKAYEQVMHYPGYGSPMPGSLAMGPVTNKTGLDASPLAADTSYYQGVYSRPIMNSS
In short: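 In transiently transfected human HepG2 cells, promoter-driven reporter mRNA levels after 24 h chemical exposure are determined via RT-PCR with capillary electrophoresis. DMSO serves as baseline for bidirectional fitting.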

[17] = ATG_GATA_CIS: Attagene CIS-FACTORIAL HepG2 Assay for human GATA Binding Protein (AID 2282944); conditions: HepG2 GATA cis-element reporter, Attagene multiplex mRNA; actives raise or lower the signal
In short: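 HepG2 cells transiently transfected with multiplexed cis-element reporter units reflecting endogenous transcription factor activity; reporter mRNA measured after 24 h dosing by RT-PCR, 6-FAM labeling, HpaI digestion and capillary electrophoresis. Bidirectional fitting versus DMSO baseline.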

[18] = ATG_EGR_CIS: Attagene CIS-FACTORIAL HepG2 Assay for human Early Growth Response 1 (EGR1) (AID 2282938); conditions: HepG2 Attagene CIS-FACTORIAL EGR reporter mRNA; actives raise or lower the signal
In short: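 Cell-based multiplex transcription assay: HepG2 carrying transfected cis-element reporter units, 24 h chemical treatment. Fluorescence from capillary electrophoresis of RT-PCR products gives mRNA levels; fitting is bidirectional relative to DMSO.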

[19] = ATG_FoxO_CIS: Attagene CIS-FACTORIAL HepG2 Assay for human Forkhead box O (FoxO) (AID 2282943); conditions: HepG2 Attagene cis-reporter, FoxO element, mRNA; actives raise or lower the signal
In short: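 Human hepatoma HepG2 cells carry transiently introduced reporter transcription units controlled by cis promoter elements. Chemical treatment lasted 24 h, and mRNA signal was compared with DMSO.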

[20] = ATG_DR4_LXR_CIS: Attagene CIS-FACTORIAL HepG2 Assay for human Liver X Receptor (LXR), DR4 submotif (AID 2282929); conditions: HepG2 Attagene DR4 cis-reporter, mRNA transcription; actives raise or lower the signal
In short: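 Measures endogenous transcription factor activity via a DR4-driven reporter transcript in human HepG2 cells. Compounds incubated 24 h; mRNA quantified by RT-PCR and capillary electrophoresis, analysed as gain or loss of signal versus DMSO.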

Measured: outcome

CC(=O)OCc1ccccc1
not listed: [18] | [19] | [20]
inactive: all other assays above

CCC[Si](OC)(OC)OC
not listed: [9] | [11] | [20]
inactive: all other assays above

CCCCCCCCCC(C)=O
not listed: [20]
inactive: all other assays above

CCCc1ccc(O)c(OC)c1
not listed: [6] | [19] | [20]
inactive: all other assays above

CC1(C)[C@@H]2CC[C@@]1(C)C(=O)C2
not listed: [2]
inactive: all other assays above

O=C1c2ccccc2C(=O)c2cc(S(=O)(=O)O)ccc21
not listed: [8] | [11] | [14] | [20]
inactive: all other assays above

CC(CC(C)C)=NO
not listed: [9] | [20]
inactive: all other assays above

C=CC(=O)OCCCCCCCCCC
not listed: [9] | [11] | [20]
inactive: all other assays above
